Assay [1] is described as follows: qHTS assay to identify small molecule antagonists of the thyroid receptor (TR) signaling pathway (AID 743065). Also: nearly all actives have a fitted effect of over 55% in size. Also: potency is read from the fitted curve at half-maximal effect. The conditions noted are these: GH3.TRE-Luc, T3-stimulated luciferase inhibition, 23.5 h; series mostly up to 70.3 µM. The method in brief: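 GH3.TRE-Luc rat pituitary cells carrying two TR response elements driving luciferase were plated for 4 h, given compound plus 1 nM T3 (final), and incubated 23.5 h at 37 C. ONE-Glo luminescence measured reporter inhibition; CellTiter-Fluor fluorescence tracked cytotoxicity.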

Assay [2] deals with thyroid hormone receptor (rat, GH3 cells). Kind of assay: qHTS assay to identify small molecule agonists of the thyroid receptor (TR) signaling pathway (AID 743066; calls by dose curve). The settings on record: GH3.TRE-Luc cells, TR agonist luciferase, 24 h; series mostly up to 83.9 µM.
Assay [3] can be described thus: qHTS assay to identify small molecule antagonists of the estrogen receptor alpha (ER-alpha) signaling pathway - cell viability counter screen (AID 743074; calls by dose curve;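 also: HEK293 cells carrying ER-alpha-UAS-bla reporter stimulated with 17beta-estradiol; nearly all actives have a fitted effect of over 45% in size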; also: potency is read from the fitted curve at half-maximal effect). The settings on record: ERalpha-bla HEK293 viability, CellTiter-Glo luminescence, 18 h; series mostly up to 69.4 µM.
Assay [4] is described as follows: qHTS assay to identify small molecule antagonists of the estrogen receptor alpha (ER-alpha) signaling pathway using the BG1 cell line - cell viability counter screen (AID 743081).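 Also: compound given together with 17beta-estradiol as the ER stimulus; nearly all actives have a fitted effect of over 45% in size.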 Also: potency is read from the fitted curve at half-maximal effect. The conditions noted are these: BG1Luc4E2 viability, CellTiter-Fluor, 22 h; series mostly up to 70.3 µM.
In assay [5] the target is Aromatase (Homo sapiens) (UniProt P11511). As to the kind of experiment: qHTS assay to identify aromatase inhibitors (AID 743083). Also: nearly all actives have a fitted effect of over 55% in size. The conditions noted are these: MCF-7 aro ERE, testosterone-driven ERE luciferase, 24 h; series mostly up to 70.3 µM.
Aromatase (Homo sapiens), sequence (P11511 whole entry, looked up): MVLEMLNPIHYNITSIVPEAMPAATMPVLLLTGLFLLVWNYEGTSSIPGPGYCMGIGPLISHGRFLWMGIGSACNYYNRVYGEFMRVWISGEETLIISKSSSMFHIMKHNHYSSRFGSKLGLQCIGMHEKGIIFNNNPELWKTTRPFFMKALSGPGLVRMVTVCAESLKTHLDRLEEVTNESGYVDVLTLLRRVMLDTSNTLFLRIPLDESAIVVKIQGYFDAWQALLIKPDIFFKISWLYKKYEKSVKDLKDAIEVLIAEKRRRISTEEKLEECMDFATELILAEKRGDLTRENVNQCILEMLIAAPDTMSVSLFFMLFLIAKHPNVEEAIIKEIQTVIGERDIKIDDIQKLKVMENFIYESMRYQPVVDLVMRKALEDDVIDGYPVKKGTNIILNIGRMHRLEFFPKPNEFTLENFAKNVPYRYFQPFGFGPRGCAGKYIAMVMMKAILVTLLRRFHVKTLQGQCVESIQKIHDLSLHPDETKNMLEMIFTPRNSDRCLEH
Assay [6] has as its target Estrogen receptor (Homo sapiens) (UniProt P03372). As to the kind of experiment: qHTS assay to identify small molecule antagonists of the estrogen receptor alpha (ER-alpha) signaling pathway (AID 743069; active = well fitted curve in the direction sought with a large enough effect in the signal ratio in the repeat runs, not every such curve was filed as active; inconclusive = weak or mixed curves, or effect the other way; inactive = no such curve, though single readings can be large or run the other way; the % refers to the signal ratio; also: potency is read from the fitted curve at half-maximal effect). The conditions noted are these: HEK293 ER-alpha-UAS-bla, beta-lactamase ratio, antagonist mode; series mostly up to 69.4 µM. Put shortly:
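A 17beta-estradiol challenge was applied right after compound transfer to ER-alpha-UAS-bla HEK293 cells previously kept in charcoal-stripped serum. Plates stood 18 hr at 37C and 5% CO2; fluorescence was read following 2 hr FRET substrate loading at room temperature.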

The target is the same in assay [7]. Kind of assay: qHTS assay to identify small molecule agonists of the estrogen receptor alpha (ER-alpha) signaling pathway using the BG1 cell line (AID 743079). Also: nearly all actives have a fitted effect of over 20% in size. Also: potency is read from the fitted curve at half-maximal effect. The settings on record: BG1Luc4E2 cells, ERE-luciferase agonist, 22 h; series mostly up to 70.3 µM.
A short description of assay [8]: qHTS assay to identify small molecule antagonists of the estrogen receptor alpha (ER-alpha) signaling pathway using the BG1 cell line (AID 743080; calls by dose curve;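 also: BG1 cells stimulated with 17beta-estradiol alongside compound; nearly all actives have a fitted effect of over 25% in size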). The settings on record: BG1Luc4E2 ERE-luciferase antagonist mode, luminescence; series mostly up to 70.3 µM. Put shortly:
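BG1-Luc-4E2 cells (endogenous full-length ER-alpha, 4xERE luciferase) hormone-starved 5 days in charcoal-stripped FBS, plated 4,000/well for 24 h, then compound plus 17beta-estradiol for 21.5 h at 37 C; ONE-Glo luminescence read.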

In assay [9] the target is Estrogen receptor (Homo sapiens) (UniProt P03372). As to the kind of experiment: qHTS assay to identify small molecule agonists of the estrogen receptor alpha (ER-alpha) signaling pathway (AID 743075; calls by dose curve;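 also: HEK293 GripTite cells with ER-alpha and UAS-driven beta-lactamase reporter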). The conditions noted are these: HEK293 ER-alpha-UAS-bla, beta-lactamase FRET ratio, 18 h; series mostly up to 70.1 µM.
Estrogen receptor (Homo sapiens), sequence (P03372 whole entry, looked up): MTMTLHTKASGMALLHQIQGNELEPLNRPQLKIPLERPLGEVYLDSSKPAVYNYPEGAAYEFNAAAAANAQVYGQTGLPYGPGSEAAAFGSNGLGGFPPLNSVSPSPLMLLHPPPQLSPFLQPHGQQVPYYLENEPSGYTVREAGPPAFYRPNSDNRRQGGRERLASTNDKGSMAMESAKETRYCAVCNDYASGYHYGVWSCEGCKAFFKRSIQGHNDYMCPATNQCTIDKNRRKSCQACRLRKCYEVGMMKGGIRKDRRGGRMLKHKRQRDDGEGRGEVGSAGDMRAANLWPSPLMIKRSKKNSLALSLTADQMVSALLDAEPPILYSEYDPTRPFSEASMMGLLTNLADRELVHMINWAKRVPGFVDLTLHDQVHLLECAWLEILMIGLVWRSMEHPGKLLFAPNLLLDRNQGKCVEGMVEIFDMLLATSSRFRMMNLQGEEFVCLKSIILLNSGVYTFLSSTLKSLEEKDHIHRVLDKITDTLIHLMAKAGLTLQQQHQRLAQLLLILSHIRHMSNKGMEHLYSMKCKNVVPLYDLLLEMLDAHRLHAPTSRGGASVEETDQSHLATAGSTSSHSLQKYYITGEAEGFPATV

“And” between values parts separate entries of the source, which are not always exact repeats. Equal values may be shown once. More than one record can exist for a structure, and the calls need not agree. The source made the active and inactive calls. Unless noted, calls follow the shape of the dose curve; as a rule, active = well fitted curve in the direction sought with a large enough effect in the repeat runs; inconclusive = weak or mixed curves; inactive = no such curve, though single readings can be large; an effect the other way counts as inactive or inconclusive.

As for `CCCC1CCC(=O)O1` (stereo not given), the Potency entry in [1], in assay [3], in [4] and in assay [5] was “inactive” each time. In addition, the result in [2] was inactive.
As for `ICCc1ccccc1`, the Potency entry in assay [1], in assay [6], in assay [3], in [7], in assay [4] and in assay [5] was “inactive” each time. For the same compound, the outcome in assay [2] and in [8] was inactive.
Regarding `CC(=O)N[C@@H](CC(C)C)C(=O)O`, the Potency entry in [1], in assay [6], in [3], in assay [4] and in assay [5] was “inactive” throughout. Besides, the call in [2], in assay [9] and in [8] was inactive.
Regarding `CC(C)C1=CC2=CC[C@@H]3[C@](C)(CCC[C@@]3(C)C(=O)O)[C@H]2CC1`, the Potency entry in [1], in [3], in assay [7], in [4] and in assay [5] was “inactive” throughout. Besides, the outcome in assay [2], in assay [9] and in assay [8] was inactive. In assay [6], the Potency result was “inactive and 54.9 µM [inconclusive] (active)”.
On to `CN(C)C(=O)NC1(c2ccccc2)CCN(CCC[C@]2(c3ccc(Cl)c(Cl)c3)CCCN(C(=O)c3ccccc3)C2)CC1`, for which, in assay [1], the Potency is 11.6 µM (active). Moreover, the Potency entry in [6], in [3], in assay [7] and in assay [5] was “inactive” throughout. Besides, the result in assay [9] and in assay [8] was inactive.
In the case of `C[C@@H]1CN(c2c(F)c(F)c3c(=O)c(C(=O)O)cn(C4CC4)c3c2F)C[C@H](C)N1`, the call in assay [2], in assay [9] and in [8] was inactive. Moreover, the Potency result in assay [6], in assay [3], in assay [7], in [4] and in assay [5] was “inactive” throughout.
With `CC(C)NCC(O)COc1ccc(CCOCC2CC2)cc1` (stereo not given), the compound was called inactive in [2]. For the same compound, the Potency result in assay [3], in assay [4] and in assay [5] was “inactive” in each case.
`O=C(C(Cl)Cl)N1CCOC12CCCCC2`: the Potency result in [6], in assay [3], in assay [7], in [4] and in assay [5] was “inactive” throughout. The outcome in assay [9] and in assay [8] was inactive.
Turning to `CCN(CC)CCOc1ccc(Cc2ccccc2)cc1`, the Potency in assay [1] was 10.6 µM (active); in assay [3], 26.8 µM (active); in [4] it was 29.8 µM (active). Moreover, in assay [5], the Potency entry was “inactive”.
On to `NCCC(O)(P(=O)(O)O)P(=O)(O)O`, for which the Potency result in assay [3], in assay [4] and in assay [5] was “inactive” throughout.
`CN(C)CC[C@@H](c1ccc(Cl)cc1)c1ccccn1`: the outcome in [2] was inactive.
As for `C1CCOC1`, the Potency result in [3], in assay [4] and in assay [5] was “inactive” in each case.
As to `CCc1nnc(NS(=O)(=O)c2ccc(N)cc2)s1`, the Potency result in [1], in assay [4] and in [5] was “inactive” in each case. Besides, the compound was classed as inactive in [2].
Take `Cn1cnc2c(F)c(Nc3ccc(Br)cc3Cl)c(C(=O)NOCCO)cc21`: the compound was classed as inactive in [2]. Besides, the Potency entry in assay [3], in assay [4] and in assay [5] was “inactive” in each case.
For the compound `CCCCCCCCCCCCCCCCOP(=O)([O-])OCC[N+](C)(C)C`, the Potency entry in assay [3], in [4] and in assay [5] was “inactive” throughout.
With `Cc1ccc(C(C)C)cc1O`, the Potency result in assay [1], in assay [3], in assay [4] and in assay [5] was “inactive” each time. Further, the call in [2] was inactive.
On to `Cc1ccc(C=O)s1`, for which the Potency entry in assay [1], in assay [3], in assay [4] and in assay [5] was “inactive” in each case. The compound was called inactive in [2].
On to `CCCCCCC`, for which the Potency entry in [6], in assay [3], in assay [7], in [4] and in [5] was “inactive” each time. Moreover, the result in assay [9] and in assay [8] was inactive.
Take `Cc1cc2c(s1)Nc1ccccc1N=C2N1CCN(C)CC1`: the compound was classed as inactive in assay [2], in assay [9] and in [8]. Moreover, the Potency result in assay [6], in assay [3], in assay [7], in assay [4] and in assay [5] was “inactive” in each case.
Consider `CCOC(=O)c1ccccc1O`, for which the Potency result in assay [1], in [3], in assay [4] and in assay [5] was “inactive” each time. The outcome in assay [2] was inactive.
For the compound `CN1CCN(C2=Nc3ccccc3Oc3ccc(Cl)cc32)CC1`, the result in [2], in [9] and in assay [8] was inactive. Further, the Potency entry in [6], in assay [3], in [7], in assay [4] and in assay [5] was “inactive” each time.
Regarding `C1CSCCS1`, the Potency entry in assay [1], in [3], in [4] and in assay [5] was “inactive” each time. In [2], the outcome was inactive.
Consider `CC(C)C[C@H](NC(=O)OCC1c2ccccc2-c2ccccc21)C(=O)O`, for which the compound was classed as inactive in assay [2]. The Potency result in assay [3], in [4] and in assay [5] was “inactive” in each case.
For the compound `CNCCC(Oc1ccccc1OC)c1ccccc1` (stereo not given), the result in assay [2], in [9] and in [8] was inactive. The Potency entry in [6], in assay [3], in [7], in assay [4] and in [5] was “inactive” each time.
For `CCC1(C)NC(=O)NC1=O` (stereo not given), the Potency result in [1], in [4] and in assay [5] was “inactive” in each case. Moreover, the outcome in assay [2] was inactive.
For `CCCCNc1ccc(C(=O)OCCN(CC)CC)cc1`, the compound was classed as inactive in assay [2], in assay [9] and in assay [8]. The Potency entry in [6], in assay [7] and in assay [5] was “inactive” throughout.
Regarding `Nc1ccc(Oc2ccc(N)c(N)c2)cc1`, the outcome in [2] and in assay [9] was inactive. The Potency entry in [3] and in [4] was “inactive” throughout.
Turning to `CN1C(=O)CC(c2ccccc2)C1=O` (stereo not given), the Potency result in [1], in [3], in assay [4] and in [5] was “inactive” throughout. Further, the outcome in assay [2] was inactive.
As for `CC(=O)Oc1cc(C(C)C)c(OCCN(C)C)cc1C`, the Potency result in assay [1], in assay [3] and in assay [5] was “inactive” each time. For the same compound, the result in assay [2] was inactive.
On to `CN(C)CCOc1ccccc1Cc1ccccc1`, for which the compound was called inactive in assay [2]. The Potency result in assay [3] and in [5] was “inactive” each time. Moreover, the Potency in [4] was 2.37 µM (active).
Take `CN1CCC[C@@H]1Cc1c[nH]c2ccc(CCS(=O)(=O)c3ccccc3)cc12`: the Potency in assay [1] was 21.1 µM (active). For the same compound, the result in assay [2] was inactive. Further, the Potency result in assay [3] and in assay [5] was “inactive” in each case.
In the case of `CC1=C(O)C(=O)OC1C` (stereo not given), the Potency entry in assay [1], in [3], in [4] and in assay [5] was “inactive” throughout. For the same compound, the compound was classed as inactive in assay [2].
On to `COc1cc(Cl)ccc1Cl`, for which the Potency result in assay [1], in [3], in assay [4] and in [5] was “inactive” each time. Besides, the result in assay [2] was inactive.
Take `CCN(O)CC`: the Potency entry in [1], in assay [3], in assay [4] and in assay [5] was “inactive” in each case. Besides, in assay [2], the result was inactive.
For the compound `CCCc1c2oc(C(=O)O)cc(=O)c2cc2c(=O)cc(C(=O)O)n(CC)c12`, the Potency entry in assay [6], in [7], in assay [4] and in assay [5] was “inactive” in each case. Moreover, the outcome in [9] and in assay [8] was inactive.
`CC(C)(C)c1ccc(OC(=O)c2ccccc2O)cc1`: the call in [2] and in assay [9] was inactive. Besides, the Potency result in assay [6], in assay [3], in assay [4] and in assay [5] was “inactive” throughout. The Potency in assay [7] was 27.3 µM (active).
Take `CC(C)NC[C@@H](O)COc1cccc2ccccc12`: in assay [2], the outcome was inactive. Also, the Potency entry in [3], in assay [4] and in [5] was “inactive” each time.
In the case of `CCC(=O)c1ccc2c(c1)N(CCCN(C)C)c1ccccc1S2`, the Potency in assay [1] was 7.5 µM (active). Further, the Potency result in [3] was “inactive”.
Regarding `O=C(CC(=O)C(F)(F)F)c1ccccc1`, the compound was called inactive in assay [2] and in assay [9]. For the same compound, the Potency in assay [6] is 28 µM [inconclusive] (active); in assay [7], 19.6 µM (active). Further, the Potency result in assay [3] and in assay [5] was “inactive” in each case.
Take `CCCCC(=O)O[C@]1(C(=O)CO)[C@H](C)C[C@H]2[C@@H]3CCC4=CC(=O)C=C[C@]4(C)[C@@]3(F)[C@@H](O)C[C@@]21C`: the compound was called inactive in assay [2] and in assay [9]. The Potency entry in assay [3], in [7], in [4] and in [5] was “inactive” each time.

Values taken from PubChem BioAssay (Tox21).
